Sm TGR block – S. mansoni TGR enzyme inhibition. Q962Y6. purified TGR, DTNB reduction, TNB absorbance 405 nm. Potency, µM (series often up to 114 µM), for the others: top-dose activity change, negative = inhibition, hits mostly inhibitors. 360,000 tested, 3% active; note: % is set by controls: 0 for no effect and ±100 for the full control effect; nearly all actives have a fitted effect of over 60% in size
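TGR 20 nM + NADPH 100 uM (dispensed conc.), cpd preinc 15 min RT; start with NADPH (500 uM addition) then DTNB (15 mM addition). Kinetic TNB absorbance, 405 nm filter. Four-parameter Hill fit across titration.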
Pf growth 96h – inhibits malaria parasite growth, 96 h; P. falciparum luciferase reporter growth, 96 h; Potency, µM (top dose mostly 28.7 µM), inactives show top-dose activity change, negative = inhibition, hits mostly inhibitors; 320,000 tested, 6.9% active; AID 504834; note: % is set by controls: 0 for no effect and ±100 for the full control effect
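Infected RBCs, 2% Hct / 0.05% parasitemia final; luciferase-reporter P. falciparum; cpd 96 h, 37 C, 5% CO2; luciferase detection reagent; luminescence.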
NS1 function inh – blocks influenza NS1 protein function; 270,000 tested, 0.4% active; Potency, µM (top dose mostly 46.1 µM), inactives show at the highest dose activity, positive = more growth; AID 2326; calls by dose curve; note: actives are rising curves; nearly all actives have a fitted effect of over 50% in size
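Growth recovery, yeast-based: influenza A NS1 expressed in S. cerevisiae causes slow growth, and suppressors are detected by OD600. The parent strain without NS1 is used as positive control.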
AMA1-RON2 inh – AMA1-RON2 (P. falciparum) interaction inhibition | AID 720542 | Potency, µM (highest dose often 58.2 µM), for the others: at the highest dose activity change, negative = inhibition, usual class: inhibitors | AlphaScreen AMA1-biotinylated RON2 peptide binding | 360,000 tested, 0.2% active;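 note: 0% = vehicle wells and -100% = peptide control; nearly all actives have a fitted effect of over 45% in size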
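AMA1 (3D7) with his tag at 25 nM final met compounds first, then biotinylated RON2 peptide at 25 nM; detection used donor plus acceptor beads, 10 µg/mL apiece, read by AlphaScreen after 30 min at room temperature.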
Pf growth 48h – P. falciparum growth inhibition at 48 hours (one generation). P. falciparum luciferase growth in erythrocytes, 48 h. AID 504832. Potency, µM (doses to about 28.7 µM), without a hit: at the highest dose activity change, negative = inhibition, hits mostly inhibitors. 310,000 tested, 5.9% active; note: % is set by controls: 0 for no effect and ±100 for the full control effect
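Luciferase-expressing P. falciparum in infected erythrocytes (2% hematocrit, 0.1% parasitemia final) in RPMI 1640/0.5% Albumax were exposed to compound for 48 hours at 37 C, 5% CO2; growth read as luminescence.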
An asterisk follows results filed as active; i = inactive; ? = inconclusive; . = not tested or not shown; ! = not confirmed by another sample; [ ] = dose if it differs, or a comment. Hits are enriched below; roughly 11% of the tested compounds scored in any of these assays. Unless noted, calls come from the whole dose curve; as a rule, active = well fitted curve in the direction sought with a large enough effect; inconclusive = small, poorly fitted or top-dose-only effect, or another doubt; inactive = no such curve, though single readings can be large; an effect the other way counts as inactive or inconclusive. Potency is the fitted concentration of half-maximal effect.

SMILES	Sm TGR block	Pf growth 96h	NS1 function inh	AMA1-RON2 inh	Pf growth 48h
Fc1ccc2[nH]c3c(N4CCN(c5ccccc5)CC4)ncnc3c2c1	2%	12µM*	3%	-18%	13µM*
Cc1ccc(-n2c(CCC(=O)O)ccc2-c2cccs2)cc1Cl	7.9µM*	.	.	.	.
CCOc1ccc2[nH]c(=O)c(C(c3nnnn3C3CCCCC3)N3CCN(C)CC3)cc2c1 (stereo not given)	?	?	7%	14%	-10%
NC(N)=NS(=O)(=O)c1ccc(NC(=S)NC(=O)c2ccc(Br)cc2)cc1	-35%	-28%	0%	72%	2%
CCOc1ccc(NS(=O)(=O)c2ccc3ncsc3c2)cc1	0%	3.7µM*	-6%	3%	-5%
CCCC(=O)Nc1ccc(Sc2ccc([N+](=O)[O-])cc2)cc1	?	15µM*	-6%	-12%	12µM*
OCCC1CN(Cc2nc3ccccc3s2)CCN1C1CCCC1 (stereo not given)	3%[57.1 µM]	?	2%	6%	9%
N#Cc1c(N2CCOCC2)nc(N2CCCCC2)c2c1CCN(C1CCCCC1)C2	-21%	1.5µM*	1%	-5%	.
CCN(CC)S(=O)(=O)c1cccc(NC(=O)c2cccc(S(=O)(=O)N3CCCC3)c2)c1	-4%	12µM*	.	-7%	9.3µM*
Cc1ccc(S(=O)(=O)N2CCN(CC(=O)Nc3ccnn3C3CCCC3)CC2)cc1	0%	-20%	.	-7%	?
CCOC(=O)C1=C(N)Oc2cc(O)ccc2C1c1ccc([N+](=O)[O-])cc1 (stereo not given)	5%	?	3%	-7%	9.3µM*
O=C(Nc1c(Cl)cc(Cl)cc1C(=O)NCc1cccnc1)c1ccc(Cl)cc1Cl	6%	18%	-7%	-1%	1.5µM*
COc1ccc(N(C(=O)c2ccco2)C(C(=O)NC2CCCC2)c2ccc(OC)c(OC)c2)cc1 (stereo not given)	-3%	10%	-12%	-6%	-4%
Cc1ccc(S(=O)(=O)CCC(=O)Nc2nc(-c3cccnc3)cs2)cc1	?	24%	-4%	-1%	-1%
O=C(CCNC(=O)C1CCN(S(=O)(=O)c2ccccc2)CC1)NCc1ccncc1	10%	17%	11%	-7%	6%
O=C(c1ccc(Cl)c(S(=O)(=O)NCc2ccccc2)c1)N1CCN(c2ccccn2)CC1	-21%	4.7µM*	-19%	1%	?
COc1ccc(-n2nnc(-c3nc(-c4ccc5c(c4)OCO5)no3)c2C)cc1Cl	13%	.	.	.	.
CCOC(=O)C1=C(C)N(c2ccccc2)C(=O)/C1=C\c1cccs1	-4%	25%	-21%	-15%	-25%
Cc1ccc(Nc2cc(C)nc(NCc3ccccc3)n2)cc1	-10%	44%	-29%	-12%	0.66µM*
Cc1ccc(CN2CCCC(C(=O)c3cccc(C(F)(F)F)c3)C2)o1 (stereo not given)	?	-19%	-1%	1%	-4%
COC(=O)C1=C(CSc2nc3c(cc2C#N)CN(C)CC3)OC(N)=C(C#N)C1c1ccccc1F (stereo not given)	0%	12µM*	?	-11%	?
COc1ccc(C)cc1NC(=O)c1nnn(Cc2cc(C)ccc2C)c1N	-3%	5.2µM*	10%	-5%	.
CCN1C(=O)/C(=C\N(C)C)S/C1=N\S(=O)(=O)c1ccc(C)cc1	-6%	3%	.	0%	-26%
CC1(C)CC(=O)C(C2C3=C(CC(C)(C)CC3=O)Oc3ccccc32)=C(O)C1 (stereo not given)	7.9µM*	.	2%	0%	.
COc1ccccc1N(CC(=O)NCCc1ccccc1)C(=O)CCC(=O)Nc1cc(C)ccn1	-1%	?	-18%	5%	-11%
SMILES	Sm TGR block	Pf growth 96h	NS1 function inh	AMA1-RON2 inh	Pf growth 48h
COc1ccc(/C=N/NC(=O)c2nn(-c3ccc(C)c(C)c3)c(=O)c3ccccc23)cc1	1%	?	25%	10%	13µM*
C=CCNC(=O)CN1C(=O)c2cccc3cccc1c23	-5%	4%	13%	4%	9%
NP(=O)(OCC(F)(F)F)Oc1ccc(Cl)cc1 (stereo not given)	8%	-8%	19%	-6%	12%
COc1cccc(CN2CCN(C(=O)C3CCC(=O)N(C4CCCC4)C3)CC2)c1 (stereo not given)	?	-21%	16%	13%	?
O=C(Cc1c(F)cccc1Cl)Nc1cc(S(=O)(=O)N2CCCCC2)ccc1N1CCOCC1	6%	?	-3%	-21%	12µM*
O=C(NCCc1ccccc1)c1ccc(CS(=O)Cc2ccc(Cl)cc2)o1 (stereo not given)	35µM*!	26%	-3%	0%	17%
Cc1ccc(S(=O)(=O)N2CCC(C(=O)Nc3ccc(C(C)C)cc3)CC2)cc1	1%	?	.	1%	?
Cn1cc([C@]2(O)C(=O)Nc3ccc(Br)cc32)c2ccccc21	.	.	.	-13%	.
CCOC(=O)C(NC(=O)NCc1ccc(OC)cc1)(OCC)C(F)(F)F (stereo not given)	-2%	9.3µM*	-5%	0%	-7%
CC(C)C#Cc1cnc2c(c1)C(=O)N([C@@H](C)CO)C[C@@H](C)[C@H](CN(C)Cc1cccc(F)c1)O2	.	.	.	-7%	.
Cc1coc2c(C)c3oc(=O)c(CCC(=O)N[C@H](C(=O)O)C(C)C)c(C)c3cc12	.	.	.	0%	.
CC(C)CC(=O)Nc1c2c(nn1-c1ccc(F)cc1)CS(=O)C2 (stereo not given)	-14%	22%	-8%	-11%	?
CC(C)[C@H](NC(=O)N1c2ccccc2NC(=O)[C@@H]1C(C)C)C(=O)N[C@H](Cc1ccccc1)C(=O)O	30%	-3%	16%	-5%	-2%
CSc1ccc(S(=O)(=O)N2CCC(C(=O)NCc3ccccn3)CC2)cc1	0%	12µM*	-6%	92%	-7%
CCc1ccc(NC(=O)C(C)Sc2nc(-c3ccco3)c(C#N)c(=O)[nH]2)cc1 (stereo not given)	40µM*	19%	10%	0%	12%
O=C(/C=C/[C@H]1O[C@@H](n2ccc(=O)[nH]c2=O)[C@H](O)[C@@H]1O)NCCN1CCCCC1	.	.	.	0%	.
NC(=O)C1CCN(c2nc(-c3ccc(Cl)cc3)cs2)CC1	.	-23%	.	.	?
COc1cc(/C=C2/C(=N)N3C(=NC2=O)SN=C3S(=O)(=O)C(C)C)ccc1OC(=O)c1ccco1	-21%	?	1%	2%	-1%
N=c1n(CCN2CCCCC2)c2ccccc2n1CC(=O)c1ccc(Cl)c(Cl)c1	-6%	2.6µM*	7%	-2%	1.5µM*
CC(=O)NC1=C(NC2CCS(=O)(=O)C2)C(=O)c2ccccc2C1=O (stereo not given)	0.71µM*	?	-37%	-8%	10µM*
Cc1ccc(-c2ccc(CCC(=O)O)n2NC(=O)c2cccs2)cc1	-24%	.	?	-4%	2%
Cc1cccc(C(=O)N2CCN(c3ccc([N+](=O)[O-])c(N4CCOCC4)c3)CC2)c1	2%	?	-6%	-22%	?

Screening results (PubChem)
